These results are taken from PubChem BioAssay (Tox21).

Assay [1] is described as follows: qHTS assay for small molecule agonists of the p53 signaling pathway (AID 651631; calls by dose curve; further: nearly all actives have a fitted effect of over 15% in size; further: potency means the concentration at half of the fitted maximal effect). Put shortly: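 Read-out is beta-lactamase FRET fluorescence measured 2 h after substrate addition at room temperature, in HCT-116 cells with a p53 response element-driven reporter exposed to compounds for 16 h at 37 °C.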
For orientation: qHTS replaces the single test concentration by a dilution series.

Assay [2] can be described thus: qHTS assay for small molecules that induce genotoxicity in human embryonic kidney cells expressing luciferase-tagged ATAD5 (AID 651632). Further: nearly all actives have a fitted effect of over 15% in size. Put shortly: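 Genotoxicity read-out via ATAD5-luciferase: HEK293T cells, 16 hr compound incubation at 37C, Amplite detection.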
Assay [3] can be described thus: qHTS assay for small molecule agonists of the p53 signaling pathway - cell viability (AID 651633; calls by dose curve; further: nearly all actives have a fitted effect of over 30% in size; further: potency means the concentration at half of the fitted maximal effect). Put shortly: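 p53RE-bla cells were treated with compound for 16 hours at 37 C. Cytotoxicity was then measured as CellTiter-Glo luminescence after 30 min at room temperature.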
Assay [4] in a line: qHTS assay for small molecules that induce genotoxicity in human embryonic kidney cells expressing luciferase-tagged ATAD5 - cell viability (AID 651634; calls by dose curve; further: nearly all actives have a fitted effect of over 25% in size; further: potency means the concentration at half of the fitted maximal effect). Put shortly:
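Live-cell protease activity (CellTiter-Fluor, fluorescence) indicates viability. HEK293T cells with luciferase-tagged ATAD5; 15.5 hr compound treatment at 37C.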

Assay [5] is described as follows: qHTS assay for small molecule disruptors of the mitochondrial membrane potential - cell viability (AID 720634; calls by dose curve; further: nearly all actives have a fitted effect of over 20% in size; further: potency means the concentration at half of the fitted maximal effect). Put shortly: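 Human hepatoma HepG2 cells were treated for 1 hr with test chemicals, then given m-MPI dye and CellTiter-Glo. Cell viability reflects luminescence proportional to cellular ATP.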
A short description of assay [6]: qHTS assay for small molecule disruptors of the mitochondrial membrane potential (AID 720635). Further: potency means the concentration at half of the fitted maximal effect. Put shortly: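 HepG2 cells exposed to compound 1 hr at 37C, then Mito-MPS dye 30 min. Ratio read of aggregate (540/590 nm) versus monomer (490/535 nm) fluorescence.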
The nature of assay [7]: qHTS assay to test for compound auto fluorescence at 590 nm (red) in HepG2 cells (AID 720674). Put shortly: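 HepG2 cells, 2,000 per well in MEM with 10% FBS, attached overnight at 37 C, then got 23 nL compound or DMSO. After 1 hr at 37 C, 5% CO2, red fluorescence was read at 540/590 nm against Rose Bengal sodium as reference.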
Assay [8] is described as follows: qHTS assay to test for compound auto fluorescence at 535 nm (green) in HepG2 cells (AID 720675).
Assay [9] in a line: qHTS assay to test for compound auto fluorescence at 460 nm (blue) in HEK293 cells (AID 720678). Put shortly: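 Cells were seeded and left to adhere for 4-5 hr at 37C. Compounds were then pin-transferred. After an overnight incubation at 37C under 5% CO2, intrinsic fluorescence at 405/460 nm was measured and referenced to triamterene.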
Assay [10] can be described thus: qHTS assay to test for compound auto fluorescence at 590 nm (red) in HEK293 cells (AID 720679). Put shortly:
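Each well held 2,000 HEK293 cells in medium containing 10% dialyzed FBS. Following 4-5 hr attachment at 37C, 23 nL test compound or DMSO was added; plates sat overnight, and red fluorescence (540/590nm) was recorded.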

Assay [11] is described as follows: qHTS assay to test for compound auto fluorescence at 535 nm (green) in HEK293 cells (AID 720680).
A short description of assay [12]: qHTS assay to test for compound auto fluorescence at 460 nm (blue) in HEK293 cell free culture (AID 720681). Put shortly: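 Compounds were added to cell-free DMEM with 10% FBS and fluorescence read directly. The blue channel used 405 nm excitation and 460 nm emission, with triamterene as the reference fluorophore.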
Assay [13] in a line: qHTS assay to test for compound auto fluorescence at 535 nm (green) in HEK293 cell free culture (AID 720682). Put shortly: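 Fluorescein serves as the green reference fluorophore; each compound's intrinsic emission at 535 nm (excitation 485 nm) is reported as an equivalent amount of that dye, measured in serum-containing DMEM without cells.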
Assay [14] can be described thus: qHTS assay to test for compound auto fluorescence at 590 nm (red) in HEK293 cell free culture (AID 720683). Put shortly: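 Cell-free wells of DMEM with 10% FBS received compound, and intrinsic fluorescence was read at excitation/emission 540/590 nm. Values expressed as equivalence to Rose Bengal sodium.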
Assay [15] can be described thus: qHTS assay to test for compound auto fluorescence at 590 nm (red) in HepG2 cell free culture (AID 720684). Put shortly:
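Compound was pinned into wells holding MEM with 10% FBS and no cells, and red fluorescence was read at Ex/Em 540/590 nm. Signal is expressed as auto fluorescence equivalency relative to Rose Bengal sodium.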

A short description of assay [16]: qHTS assay to test for compound auto fluorescence at 460 nm (blue) in HepG2 cell free culture (AID 720685). Put shortly: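 Compound (23 nL) or DMSO pinned into cell-free MEM with 10% FBS; blue fluorescence read at 405/460 nm excitation/emission, expressed as auto-fluorescence equivalency to triamterene.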
Assay [17] is described as follows: qHTS assay to test for compound auto fluorescence at 535 nm (green) in HepG2 cell free culture (AID 720686).
A short description of assay [18]: qHTS assay to test for compound auto fluorescence at 460 nm (blue) in HepG2 cells (AID 720687). Put shortly: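 HepG2 cells in MEM with 10% FBS, attached overnight at 37 C, were exposed to compound or DMSO for 1 hr at 37 C, 5% CO2. Blue fluorescence was read at 405/460 nm, with triamterene as reference fluorophore.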
The target in assay [19] is Glucocorticoid receptor (Homo sapiens) (UniProt P04150). Nature of the assay: qHTS assay to identify small molecule agonists of the glucocorticoid receptor (GR) signaling pathway (AID 720691; active means well fitted activation curve with a large enough effect in the signal ratio in the repeat runs, not every such curve was filed as active; inconclusive means weak or mixed curves, or effect the other way; inactive means no such curve, though single readings can be large or run the other way; the % refers to the signal ratio; further: potency means the concentration at half of the fitted maximal effect). The note with it: GR-bla HeLa, beta-lactamase reporter ratio, 18 h; activation: at 62.4 µM (top of the series). Put shortly: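 Beta-lactamase reporter activity, read as fluorescence intensity, was measured in GR-bla HeLa cells exposed to compounds for 18 h at 37 C and then loaded with LiveBLAzer B/G FRET substrate for 2 h at room temperature.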

For assay [20] the target is unchanged. Nature of the assay: qHTS assay to identify small molecule antagonists of the glucocorticoid receptor (GR) signaling pathway (AID 720692; active means well fitted inhibition curve with a large enough effect in the signal ratio in the repeat runs, not every such curve was filed as active; inconclusive means weak or mixed curves, or effect the other way; inactive means no such curve, though single readings can be large or run the other way; the % refers to the signal ratio). Put shortly: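 Fluorescence from cleaved LiveBLAzer B/G FRET substrate reports GRE-driven beta-lactamase in HeLa cells; compounds are tested against 5 nM dexamethasone (final) over 18 h at 37 C, substrate incubation 2 h at room temperature.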

Values without a mark were called inactive. Active and inactive are the calls of the source. Unless noted, the call rests on the fitted dose curve; in most records, active means well fitted curve in the direction sought with a large enough effect in the repeat runs; inconclusive means weak or mixed curves; inactive means no such curve, though single readings can be large; an effect the other way counts as inactive or inconclusive. Non-standard residues stand in square brackets, D forms with d. Residues, ends and D or L forms follow the SMILES beside them. Orn = NCCC[C@H](N)C(=O)O

Glucocorticoid receptor (Homo sapiens), sequence (P04150 whole entry, looked up): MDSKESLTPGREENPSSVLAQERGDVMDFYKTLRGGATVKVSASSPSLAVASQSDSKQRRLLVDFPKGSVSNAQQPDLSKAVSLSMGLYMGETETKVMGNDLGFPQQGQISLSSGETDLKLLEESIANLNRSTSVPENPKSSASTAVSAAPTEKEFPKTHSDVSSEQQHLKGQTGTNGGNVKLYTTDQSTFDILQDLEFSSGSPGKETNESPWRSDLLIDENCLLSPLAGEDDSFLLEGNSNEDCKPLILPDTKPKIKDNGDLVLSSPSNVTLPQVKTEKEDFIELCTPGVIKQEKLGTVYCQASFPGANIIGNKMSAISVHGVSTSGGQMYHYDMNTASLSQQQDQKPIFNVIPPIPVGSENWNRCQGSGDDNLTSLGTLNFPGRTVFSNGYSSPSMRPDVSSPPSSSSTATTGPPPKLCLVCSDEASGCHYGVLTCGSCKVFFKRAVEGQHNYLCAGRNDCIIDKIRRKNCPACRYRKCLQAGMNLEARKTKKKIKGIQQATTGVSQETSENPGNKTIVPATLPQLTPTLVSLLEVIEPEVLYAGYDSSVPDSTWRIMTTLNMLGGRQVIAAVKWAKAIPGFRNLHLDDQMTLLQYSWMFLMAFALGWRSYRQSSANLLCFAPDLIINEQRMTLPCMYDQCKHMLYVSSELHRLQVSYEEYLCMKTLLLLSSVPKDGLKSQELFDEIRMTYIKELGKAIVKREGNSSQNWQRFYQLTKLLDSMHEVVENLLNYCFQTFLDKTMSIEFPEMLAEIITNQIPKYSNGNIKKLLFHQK

As for `CN(C)CCC(O)(c1ccccc1)c1ccccc1Cl` (stereo not drawn), the Potency result in [1], in assay [2], in [3], in assay [4], in [5] and in [6] was “inactive” in each case. The Potency entry in assay [8], in assay [9], in assay [12], in assay [16], in assay [17] and in [18] was “inactive” in each case. Further, the Potency result in assay [19] and in assay [20] was “inactive” each time. For the same compound, the compound was classed as inactive in [7], in [10], in assay [11], in assay [13], in [14] and in [15].

Take `CC(C)C[C@@H]1NC(=O)[C@H](CCCN)NC(=O)[C@H](C(C)C)NC(=O)[C@@H]2CCCN2C(=O)[C@@H](Cc2ccccc2)NC(=O)[C@H](CC(C)C)NC(=O)[C@H](CCCN)NC(=O)[C@H](C(C)C)NC(=O)[C@@H]2CCCN2C(=O)[C@@H](Cc2ccccc2)NC1=O` (cyclo(V[Orn]L[dF]PV[Orn]L[dF]P)): the Potency in assay [1] was 1880 nM (active); in [3], 2660 nM (active); in assay [4], 2980 nM (active); in [5] it was 13300 nM (active); in assay [6] it was 237 nM (active); in assay [19], 23900 nM [inconclusive] (active). Besides, the Potency entry in assay [2], in assay [8], in [9], in assay [12], in assay [16] and in assay [17] was “inactive” in each case. For the same compound, the Potency entry in assay [18] was “inactive”. For the same compound, the outcome in [7], in assay [10], in assay [11], in assay [13], in assay [14] and in [15] was inactive.

On to `O=C(O)COc1ccc(C(=O)c2cccs2)c(Cl)c1Cl`, for which the Potency result in [1], in assay [2], in assay [3], in [4], in assay [5] and in assay [6] was “inactive” each time. Further, the Potency result in assay [8], in assay [9], in [12], in assay [16], in [17] and in assay [18] was “inactive” in each case. Further, the Potency result in [19] and in [20] was “inactive” each time. Besides, the outcome in assay [7], in [10], in assay [11], in assay [13], in assay [14] and in assay [15] was inactive.

As to `O=C(O)[C@H]1CN(C/C=C/P(=O)(O)O)CCN1`, the Potency result in assay [1], in assay [2], in assay [3], in [4], in [5] and in assay [6] was “inactive” each time. The Potency entry in assay [8], in assay [9], in assay [12], in assay [16], in [17] and in assay [18] was “inactive” in each case. Further, the Potency entry in assay [19] and in assay [20] was “inactive” each time. The compound was called inactive in assay [7], in [10], in assay [11], in [13], in assay [14] and in assay [15].

With `NS(=O)(=O)c1cc(Cl)c(Cl)c(S(N)(=O)=O)c1`, the Potency result in assay [1], in assay [2], in assay [3], in assay [4], in [5] and in assay [6] was “inactive” each time. The Potency entry in assay [8], in assay [9], in assay [12], in assay [16], in assay [17] and in assay [18] was “inactive” each time. Further, the Potency entry in assay [19] and in assay [20] was “inactive” throughout. The compound was classed as inactive in [7], in assay [10], in assay [11], in assay [13], in assay [14] and in [15].

In the case of `NC(=O)CC[C@@H]1NC(=O)[C@H](Cc2ccccc2)NC(=O)[C@H](Cc2ccc(O)cc2)NC(=O)[C@@H](N)CSSC[C@@H](C(=O)N2CCC[C@H]2C(=O)N[C@@H](CCCN=C(N)N)C(=O)NCC(N)=O)NC(=O)[C@H](CC(N)=O)NC1=O`, the Potency entry in [1], in [2], in assay [3], in assay [4], in assay [5] and in assay [6] was “inactive” in each case. Further, the Potency result in assay [8], in [9], in assay [12], in assay [16] and in [18] was “inactive” in each case. Also, the outcome in assay [7], in assay [10], in assay [11], in [13], in assay [14] and in assay [15] was inactive.

Turning to `CN(C)CCc1c[nH]c2ccc(Cn3cncn3)cc12`, the Potency result in assay [1], in assay [2], in assay [3], in [4], in assay [5] and in assay [6] was “inactive” each time. The Potency result in assay [8], in assay [9], in assay [12], in assay [16] and in assay [18] was “inactive” in each case. The result in assay [7], in [10], in assay [11], in assay [13], in [14] and in assay [15] was inactive.
